CendR NRP1 mod: modulators of CendR peptide binding to NRP-1, primary screen, biochemical, fluorescence polarization, uHTS. inhibition, % at 25 µM. actives 0.85% (n = 360,000). FAM-RPARPAR peptide binding to NRP-1. Neuropilin-1 (Homo sapiens), O14786;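 active = inhibition or corrected inhibition above about 18%, plus a signal ratio from 0.5 to 1.5, limit read from the data, passing the limit was not always enough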
Target sequence (O14786 whole entry, looked up): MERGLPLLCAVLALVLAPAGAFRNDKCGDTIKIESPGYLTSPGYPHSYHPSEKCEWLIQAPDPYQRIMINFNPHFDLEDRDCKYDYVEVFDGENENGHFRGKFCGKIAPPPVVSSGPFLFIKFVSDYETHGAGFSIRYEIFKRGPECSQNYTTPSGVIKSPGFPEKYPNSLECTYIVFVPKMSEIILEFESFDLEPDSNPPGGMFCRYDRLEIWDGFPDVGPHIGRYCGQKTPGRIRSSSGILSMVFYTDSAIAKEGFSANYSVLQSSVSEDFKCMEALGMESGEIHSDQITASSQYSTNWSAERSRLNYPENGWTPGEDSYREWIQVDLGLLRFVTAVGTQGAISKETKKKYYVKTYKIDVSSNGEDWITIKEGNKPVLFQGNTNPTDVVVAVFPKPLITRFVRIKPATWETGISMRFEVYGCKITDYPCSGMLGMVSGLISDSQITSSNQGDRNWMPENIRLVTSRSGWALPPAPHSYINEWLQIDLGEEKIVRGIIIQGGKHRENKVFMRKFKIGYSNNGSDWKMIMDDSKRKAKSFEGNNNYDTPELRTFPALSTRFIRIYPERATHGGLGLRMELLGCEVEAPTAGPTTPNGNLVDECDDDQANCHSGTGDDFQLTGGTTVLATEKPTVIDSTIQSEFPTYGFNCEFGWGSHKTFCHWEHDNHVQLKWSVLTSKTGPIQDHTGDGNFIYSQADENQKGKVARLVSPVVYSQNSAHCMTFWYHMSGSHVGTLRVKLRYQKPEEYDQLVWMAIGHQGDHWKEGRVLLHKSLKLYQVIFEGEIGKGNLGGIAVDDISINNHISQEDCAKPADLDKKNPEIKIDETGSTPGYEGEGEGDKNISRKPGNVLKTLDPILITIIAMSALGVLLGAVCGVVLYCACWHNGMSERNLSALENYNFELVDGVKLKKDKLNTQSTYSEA
MEKK2mut PB1 HTS: MEK5 binding signal on mutant MEKK2 PB1, primary screen, biochemical, multiplex bead flow cytometry, Alexa488-MEK5 | Alexa488-MEK5 binding to MEKK2 mutant | percent response, % at 10 µM | actives 0.35% (n = 290,000) | AID 1530, 2009; in the data active = percent response above about 24%, passing the limit was not always enough
MEKK3 PB1 HTS: modulators of MEKK3-MEK5 PB1 binding, primary screen, biochemical, wildtype MEKK3, multiplex bead flow cytometry, Alexa488-MEK5 | Mitogen-activated protein kinase kinase kinase 3 (Homo sapiens), Q99759 | bead-based flow cytometry, Alexa488-MEK5 binding to MEKK3; actives lie on both sides; 0 = blocked by unlabeled MEK5, 100 = vehicle | binding response (% of control), % at 10 µM | actives 1.4% (n = 290,000) | AID 1529, 2009;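 active = binding response more than 3 SD above or below the average of its plate-row segment, actives on both sides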;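 note: Alexa488 bead fluorescence after subtracting the streptavidin-only scavenger bead signal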
SKN-1 block: suppressors of acrylamide-induced Pgst-4::GFP reporter in worms, primary screen, SKN-1 inhibitor project, whole organism, uHTS, GFP/RFP fluorescence ratio, strain VP596. C. elegans VP596 Pgst-4::GFP/RFP ratio, 24 h. inhibition, % at 21.8 µM. actives 0.49% (n = 360,000);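 active = interference check ratio from 0.5 to 1.5 plus GFP to RFP signal ratio inhibition reaching or exceeding a fixed threshold, cut at about 30% in these data, passing the limit was not always enough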
MEKK2 WT-MEK5: modulators of MEK5 binding to wildtype MEKK2, primary screen, biochemical, multiplex bead flow cytometry, Alexa488-MEK5 | Mitogen-activated protein kinase kinase kinase 2 (Homo sapiens), Q9Y2U5 | Alexa488-MEK5 binding to MEKK2 WT; actives lie on both sides | binding response (% of control), % at 10 µM | actives 1.1% (n = 290,000) | AID 1531, 2009; in the data active = binding response below about 67% or above about 130%
Starred values were filed as active, the others as inactive; / = not tested or not shown. In the library only some 3.2% were active in any assay of this set; here they are far more common.

SMILES	CendR NRP1 mod	MEKK2mut PB1 HTS	MEKK3 PB1 HTS	SKN-1 block	MEKK2 WT-MEK5
C[C@@H]1COC(=O)[C@@H](CC(=O)OC(C)(C)C)C/C=C\C[C@H](CC(=O)N(CCO)Cc2ccccc2)C(=O)N1	3	/	/	9	/
O=C(Cc1ccc2c(c1)OCCO2)Nc1cc(C(F)(F)F)ccc1N1CCOCC1	7	/	/	22	/
O=C(NCCO)c1cccc(-c2ccc3nncn3c2)c1	2	/	/	48*	/
CCOC(=O)C[C@H]1c2cc(C(F)(F)F)ccc2S(=O)(=O)N1Cc1ccccc1	26*	0	100	4	100
Cn1c(=O)n(C)c2cc3[nH]cnc3cc21	5	3	96	10	96
O=C(C=Cc1ccccc1)c1cc(Br)ccc1O	-4	/	/	43*	/
CCCn1cnc2cc(NCc3cccc(OC)c3O)ccc21	1	1	101	35*	99
Cc1cccc(OCC(O)Cn2c(=N)n(Cc3ccccc3)c3ccccc32)c1 (stereo not drawn)	-4	-2	95	13	116
O=C(c1cnn2c(C(F)(F)F)cc(-c3ccco3)nc12)N1CCCc2ccccc21	6	-3	100	37*	98
COc1cccc(CN2CC(C(=O)N(C)CC3CCOCC3)CCC2=O)c1 (stereo not drawn)	-6	-1	89	-10	94
CC(C)OC(=O)/C(=C\c1ccccc1)NC(=O)c1ccccc1	6	-3	102	-7	95
NC(=O)C1CCN(C(=O)CC2(CC(=O)O)CCCCC2)CC1	27*	0	96	-1	98
O=C(Nc1nc(-c2ccccc2)cs1)c1cccs1	17	8	108	63*	111
Cc1ccc(N2C(=O)C(Cl)=C(Nc3c(C)n(C)n(-c4ccccc4)c3=O)C2=O)cc1	6	-1	100	8	101
Cc1cccc(C(=O)NNC2=C(C(=O)C(F)(F)F)CCC2)c1O	58*	4	102	23	98
COc1cccc(CN2CC(C(=O)NCCc3cn4cccnc4n3)CCC2=O)c1 (stereo not drawn)	6	/	/	-16	/
Cc1ccc(Sc2ccc(NC(=O)CCN3C(=O)NC4(CCCC4)C3=O)cc2)c(C)c1	2	/	/	10	/
Fc1ccc(-c2cnn3c(-c4ccncc4)ccnc23)cc1	-8	-9	91	41*	89
CC(=O)c1ccc(OCC(=O)Nc2nnc(C3CC3)s2)cc1	29*	/	/	-16	/
CC(=O)c1cccc(NC(=O)C2Cc3c(-c4ccc5c(c4)OCO5)ccnc3O2)c1 (stereo not drawn)	9	/	/	14	/
CCc1ccc(O)c(CNCCNCc2cc(CC)ccc2O)c1	8	/	/	-24	/
CCCSc1ccc([C@@H]2[C@@H]3C(=O)N(C)C(=O)[C@@H]3[C@]3(C(=O)OC)CCCN23)cc1OC	-3	/	/	13	/
Cc1cc(NC(=O)CCC(=O)N(Cc2cccs2)C(C)(C)C(=O)NC2CCCCC2)no1	20*	0	103	9	105
O=C(CS(=O)CC(=O)N(c1ccccc1)C(C(=O)NC1CCCC1)c1cccs1)Nc1ccc(F)cc1 (stereo not drawn)	9	3	101	-10	100
C[C@@H](NC(=O)c1nc[nH]c1C(=O)NCc1ccccc1)c1ccccc1	26*	/	/	-6	/
SMILES	CendR NRP1 mod	MEKK2mut PB1 HTS	MEKK3 PB1 HTS	SKN-1 block	MEKK2 WT-MEK5
O=C(Nc1ccc(Cl)cc1)NC1CCCCNC1=O (stereo not drawn)	3	2	108	36*	104
COc1ccc(-c2cc(-c3ccc(C)cc3)n[nH]2)c(O)c1	6	0	103	39*	102
CCOc1ccc(OCC(=O)OCc2cc(=O)n3cc(Br)ccc3n2)cc1	12	/	/	-1	/
Cc1cc(CCNC=O)c(C)c2c1oc1ccccc12	12	/	/	19	/
Cc1cc(C)cc(N(CCC(=O)O)S(=O)(=O)c2ccc3ccccc3c2)c1	42*	-2	95	-7	93
COc1ccc2sc(/C=C/c3ccccc3O)[n+](C)c2c1	-181	19	94	37	4.0*
CCCS(=O)(=O)NC(=O)C1(C)CCN(C(=O)c2cccc(C)c2C)C1 (stereo not drawn)	-1	/	/	35*	/
COC(=O)n1c(=O)oc2ccccc21	26*	9	106	-1	108
CCCNC(=O)COc1coc(CN2CCN(c3ccccc3OC)CC2)cc1=O	-1	5	104	-13	108
O=C(CC[C@H]1O[C@@H](n2cnc3c(NC(=O)c4ccccc4)ncnc32)[C@H](O)[C@@H]1O)NCc1ccco1	1	/	/	19	/
CCCCCN(C(=O)CCC(=O)OCCOc1ccc(OCC)cc1)c1c(N)n(CCCC)c(=O)[nH]c1=O	4	/	/	11	/
COc1ccc(Br)cc1CN(C)CC(O)COc1ccc(Br)cc1 (stereo not drawn)	13	0	102	35*	113
O=C(NCc1ccco1)C1CC(c2ccc(C(F)(F)F)cc2)=NO1 (stereo not drawn)	31*	-5	91	7	94
O=C(NCc1ccco1)Nc1ccc2snnc2c1	40*	3	100	-5	107
CCOc1ccccc1C1CC(=O)NC2=C1C(=O)CC(C)(C)C2 (stereo not drawn)	26*	12	103	-4	103
CCCCCCOc1ccc(N2C(=O)CC(NCc3ccc(S(N)(=O)=O)cc3)C2=O)cc1 (stereo not drawn)	2	-2	95	-6	-4.0*
O=C(CN1CSCC1=O)N1CCN(S(=O)(=O)c2ccc(Cl)cc2)CC1	8	/	/	17	/
Cc1cc(N2CCCC2=O)ccc1S(=O)(=O)NC1CCCCC1	21*	-3	99	11	96
O=C(COC(=O)C12CC3CC(CC(O)(C3)C1)C2)Nc1ccc(Cl)c(S(=O)(=O)N2CCOCC2)c1	1	/	/	5	/
CC(=O)Nc1cccc(NC(=S)Nc2cccc3ccccc23)c1	30*	3	103	25	102
CCOc1cc(NC(=S)NCC2CCCO2)c(OCC)cc1NC(=O)c1ccccc1C (stereo not drawn)	5	-3	103	3	98

From PubChem BioAssay
